This note sets out measurements from PubChem BioAssay (NCI).

Molecules are shown by their SMILES. This is part of a sample that, as a whole, favours compounds with a hit. Of some 79,000 tested, about 15% had one in any assay. Activity calls are given as the source filed them. Cut-off read from the data, not from the text of the source: active = growth inhibition above about 70%; inactive = the rest.

This test in a line: NCI Yeast Anticancer Drug Screen. Data for the sgs1 mgt1 strain (AID 161).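 Note: 0% = growth of cultures given vehicle only.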 The conditions noted are these: S. cerevisiae sgs1 mgt1 strain, at 50.0 µM (retest, dose inferred, filed as 5.0), hits give high values. In a few lines:
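Yeast cells carrying a defined DNA-repair defect were exposed to test compounds. Growth inhibition was measured relative to vehicle-treated controls.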
Turning to `COc1ccc(N=N/N=c2\sc3cc(Cl)ccc3n2C)cc1`, the growth inhibition is 42% (inactive). Then `O=c1ccc2nc3ccccc3ccc-2c1`, with -64% (inactive).

Take `CC(=O)Nc1ccc(O)c(=O)cc1`: the growth inhibition is 96% (active). Then `CC(=O)Oc1c([N+](=O)[O-])cc(-c2ccccc2)cc1[N+](=O)[O-]`, with 99% (active). Then `Cc1cc(O)c(C)c(C)c1N=Nc1ccccc1`, with -38% (inactive); and `CCCCCCCC/C=C\CCCCCCCC(=O)O` (tested in a mixture with another compound), with 98% (active). Consider `O=S(=O)(Nc1ccc(Cl)cc1)c1ccccc1`, for which the growth inhibition was 80% (active).

Consider `COC(=O)[C@@]12OC[C@]34[C@H]([C@@H](O)[C@@H]1O)[C@@]1(C)CC(=O)C(O)=C(C)[C@@H]1C[C@H]3OC(=O)[C@H](OC(=O)C(Cc1ccccc1)NC(=O)OC(C)(C)C)[C@@H]24` (stereo not given in full), for which the growth inhibition was 82% (active). Then `CSC(=S)n1nc(-c2cccs2)c(N=Nc2ccc(Cl)cc2)c1C(F)(F)F`, with 75% (active). Then `CCN1C2=NCCN2S(=O)(=O)c2ccccc21`, with 14% (inactive); and `CCCc1cc(-c2ccc(O)c(CCC)c2)ccc1O`, with 99% (active); and `O=[N+]([O-])c1ccc(-c2cccc(Cl)c2)c([N+](=O)[O-])c1`, with 99% (active). Then `COC(=O)Oc1nn(C(=O)OC)c(=O)c2ccccc12`, with 43% (inactive); and `Cc1n(CC(C)C)c2c([n+]1CC(=O)c1ccc([N+](=O)[O-])cc1)C(=O)c1ccccc1C2=O`, with 98% (active). For `O=C(c1ccccc1)C1C(c2ccccc2)OP(c2ccccc2)(c2ccccc2)(c2ccccc2)C1c1ccccc1` (stereo not given), the growth inhibition was 100% (active).
